{"source": "PubChem BioAssay (EPA / NIEHS)", "note": "Activity calls are given as the source filed them. The calls were made as follows: active = hit-call score of the fitted dose curve at least 0.9, where 1 is the maximum; inactive = score below 0.9."}
{"read-out": "Basic fibroblast growth factor (bFGF), FGF2 (gene 2247)", "assay": "BSK_MyoF_bFGF: BioMAP Diversity Plus: MyoF Assay for Basic fibroblast growth factor (bFGF) Biomarker Activity (AID 2284246)", "settings": "primary human lung fibroblasts", "experimental": "BSK_MyoF is a cell-based, multiplexed-readout assay that uses lung fibroblasts, a human […] primary cell, with measurements taken at 24 hours after chemical dosing in a microplate: 96-well plate.BSK_MyoF_bFGF is an assay component measured in the BSK_MyoF assay. It measures bFGF antibody related to regulation of gene expression using ELISA technology.Data from the assay component BSK_MyoF_bFGF was analyzed at the endpoint, BSK_MyoF_bFGF, in the positive analysis fitting direction relative to DMSO as the negative control and baseline of activity. Using a type of binding reporter, gain or loss-of-signal activity can be used to understand protein changes. To generalize the intended target to other relatable targets, this assay endpoint is annotated to the 'growth factor' intended target family, where the subfamily is 'basic fibroblast growth factor '.\nThe levels of cell surface (or secreted, indicated by the prefix \"s\") biomarker endpoints were measured by ELISA. Overt cytotoxicity to cells in confluent adherent cultures (all systems other than the BT system) was assessed by measuring total protein levels using sulforhodamine B (SRB) staining in parallel cultures at the time of biomarker measurements, indicated as SRB endpoints. For proliferation assays for adherent cell types, individual cell types are cultured at sub-confluence and relative cell numbers quantified by SRB staining at time points optimized for each system (48 h: 3C and CASM3C systems; 72 h: BT and HDF3CGF systems; 96 h: SAg system). SRB was performed by staining cells with 0.1% SRB after fixation with 10% TCA and reading wells at 560 nm.Viability and proliferation of PBMC (T cells) was quantified by Alamar Blue reduction for the SAg and BT systems. For PBMC viability (referred to as PBMC Cytotoxicity within the assay endpoint names), cells were plated (75,000/well in a 96-well plate) and then chemical samples added for 1 h before addition of activators, SEB and TSST-1 (20 ng/mL final concentration each). Cells were incubated for 90 h. Then, Alamar Blue (20 uL/well) (Invitrogen, Cat DAL1100) was added for 6 h, and the plates were read with a fluorescence microplate reader at 546/580 nm (excitation/emission). For PBMC proliferation, cells were plated and activated as above but incubated for only 16 h prior to addition of Alamar Blue. Plates were read after 6 h."}
{"smiles": "O=C(O)C(F)(F)C(F)(F)C(F)(F)C(F)(F)C(F)(F)C(F)(F)C(F)(F)C(F)F", "outcome": "inactive"}
{"smiles": "CC(C)(C)c1cccc(O)c1", "outcome": "inactive"}
{"smiles": "CC(=O)CCC=C(C)CCC=C(C)C", "outcome": "inactive"}
{"smiles": "c1ccc2c(c1)-c1ccc3ccc4cccc5cc-2c1c3c45", "outcome": "inactive"}
{"smiles": "CCCCCCCCCCCCS", "AC50": "29 µM (active)"}
{"smiles": "CCCCCCCCCC(=O)OCC", "outcome": "inactive"}
{"smiles": "CC=CC(=O)C1=C(C)C=CCC1(C)C", "outcome": "inactive"}
{"smiles": "C=CC(=O)OCC(CO)(COC(=O)C=C)COC(=O)C=C", "AC50": "1.62 µM (active)"}
{"smiles": "CCC(=O)OCC=Cc1ccccc1", "outcome": "inactive"}
{"smiles": "O=S1(=O)CC(Cl)(Cl)C(Cl)(Cl)C1", "AC50": "2.06 µM (active)"}
{"smiles": "c1ccc(Sc2ccccc2)cc1", "AC50": "31.9 µM (active)"}
{"smiles": "C=C(F)C(=O)OC(C(F)(F)F)C(F)(F)F", "outcome": "inactive"}
{"smiles": "O=S(=O)(O)C(F)(F)C(F)(F)OC(F)(F)C(F)(F)F", "outcome": "inactive"}
{"smiles": "CC(=O)OCC=C(C)CCC=C(C)CCC=C(C)C", "outcome": "inactive"}
{"smiles": "CCOC(=O)C=Cc1ccccc1", "outcome": "inactive"}
{"smiles": "O=C(O)C(F)(F)OC(F)(F)C(F)(F)OC(F)(F)C(F)(F)C(F)(F)C(F)(F)F", "outcome": "inactive"}
{"smiles": "CCCCCCCC1CCCC1=O", "note": "(stereo not given)", "outcome": "inactive"}
{"smiles": "OCC(F)(OC(F)(F)C(F)(OC(F)(F)C(F)(F)C(F)(F)F)C(F)(F)F)C(F)(F)F", "note": "(stereo not given)", "outcome": "inactive"}
{"smiles": "NC(=O)c1c(Cl)cccc1Cl", "outcome": "inactive"}
{"smiles": "CC1=CC(C)C(C=O)C(C)C1", "note": "(stereo not given) (tested in a mixture with another compound)", "outcome": "inactive"}
{"smiles": "C=C1CC/C=C(\\C)CC[C@@H]2[C@@H]1CC2(C)C", "AC50": "34.7 µM (active)"}
{"smiles": "O=C1OC2(c3ccc(O)cc3Oc3cc(O)ccc32)c2ccccc21", "outcome": "inactive"}
{"smiles": "CC1(C)[C@H](C=C(Cl)Cl)[C@H]1C(=O)OCc1cccc(Oc2ccccc2)c1", "outcome": "inactive"}
{"smiles": "C=C(C)C(=O)OCCC(F)(F)C(F)(F)C(F)(F)C(F)(F)C(F)(F)C(F)(F)C(F)(F)C(F)(F)F", "outcome": "inactive"}
{"smiles": "CC(C)Cc1ccc(C(C)C(=O)O)cc1", "note": "(stereo not given)", "outcome": "inactive"}
{"smiles": "COc1ccccc1NC(=O)CC(C)=O", "outcome": "inactive"}
{"smiles": "CCOC(=O)CCCCCCCCC(=O)OCC", "outcome": "inactive"}
{"smiles": "CC(=O)OC(C)(C)C1CC=C(C)CC1", "note": "(stereo not given)", "outcome": "inactive"}
{"smiles": "OCCN1CCOCC1", "outcome": "inactive"}
{"smiles": "Nc1ccc(N)c([N+](=O)[O-])c1", "outcome": "inactive"}
